# D3 ag = agonists of human D3 dopamine receptor | P35462 | D3R DiscoveRx beta-arrestin cells, luminescence, 90 min | max activation, % | 410,000 compounds, 0.58% hits | AID 652048; in the data active means max activation above about 30%
# Target sequence (P35462 whole entry, looked up): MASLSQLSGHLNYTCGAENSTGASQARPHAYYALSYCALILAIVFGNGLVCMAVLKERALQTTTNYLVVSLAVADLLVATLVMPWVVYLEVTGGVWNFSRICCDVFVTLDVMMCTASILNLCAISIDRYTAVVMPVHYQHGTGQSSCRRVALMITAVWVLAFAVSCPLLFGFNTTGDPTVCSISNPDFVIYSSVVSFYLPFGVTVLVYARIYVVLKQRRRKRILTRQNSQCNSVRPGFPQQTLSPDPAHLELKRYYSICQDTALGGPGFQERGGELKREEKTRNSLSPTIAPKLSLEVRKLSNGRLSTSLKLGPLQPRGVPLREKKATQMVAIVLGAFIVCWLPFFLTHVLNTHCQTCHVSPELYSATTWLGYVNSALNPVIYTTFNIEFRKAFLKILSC
#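 Agonist-mode cell screen: cells plated at 1500/well and incubated overnight at 37 °C, then exposed to library compounds for 90 min at 37 °C. Detection reagent was added for 30–60 min at room temperature, and luminescence was read.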
# uPA surface inh = inhibitors of cell surface uPA generation | cell surface uPA generation assay, qHTS | Potency, µM (titrated, usually from 38.3 µM), actives largely listed as inhibitors | 330,000 compounds, 0.31% hits; active means well fitted inhibition curve with a large enough effect; inconclusive means small, poorly fitted or top-dose-only effect; inactive means no such curve, though single readings can be large or run the other way; tested in mouse RAW 264.7 cells; further: nearly all actives have a fitted effect of over 55% in size
# D3 antag = blocks the human D3 dopamine receptor | P35462 | D3R cells, DiscoveRx beta-arrestin luminescence, antagonist mode; active compounds read low | max response, negative = inhibition, % | 360,000 compounds, 2.5% hits; in the data active means max response below about -50%; inconclusive means no clear call, values can overlap the other calls
#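 Cells plated overnight at 1500 cells/well, then exposed to library compounds with dopamine controls for 90 minutes at 37 degrees C. DiscoveRx reagent added for 30–60 minutes at room temperature; luminescence read, quantitative HTS format.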
# RGS4 inhibitor = inhibitors of human regulator of G protein signaling 4 | Transcreener GDP fluorescence polarization, RGS4-accelerated GTP hydrolysis | Potency, µM (top dose mostly 114 µM), most hits filed as inhibitors | 390,000 compounds, 0.039% hits | AID 504845 | P49798; active means well fitted inhibition curve with a large enough effect; inconclusive means small, poorly fitted or top-dose-only effect; inactive means no such curve, though single readings can be large or run the other way; further: nearly all actives have a fitted effect of over 75% in size
# Target sequence (P49798 whole entry, looked up): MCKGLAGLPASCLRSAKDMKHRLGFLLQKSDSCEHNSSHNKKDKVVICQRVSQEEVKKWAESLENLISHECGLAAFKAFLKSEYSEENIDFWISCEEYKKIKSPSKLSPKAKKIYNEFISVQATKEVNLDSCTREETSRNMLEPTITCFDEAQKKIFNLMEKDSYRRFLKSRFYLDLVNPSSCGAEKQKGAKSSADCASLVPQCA
#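 MLSMR compounds (23 nl, pin-transferred) preincubated 10 min at room temperature with a 500nM (2x) first reagent, then RGS4 at 900nM (2x) plus Transcreener GDP mix added; fluorescence polarization (620/688 nm) read before and after 90 min at 30 °C.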
# Numbers stand for hits; - = inactive; ? = inconclusive; . = not tested or not shown. Compounds with a hit are over-represented: about 3.1% of the library has one in this group of screens.
SMILES,D3 ag,uPA surface inh,D3 antag,RGS4 inhibitor
COCCOC(=O)c1c(C)nc(SCC(=O)Nc2cccc3ccccc23)c(C#N)c1-c1ccco1,-,-,-65,-
COc1ccc(-c2cc([N+](=O)[O-])ccc2OCC(=O)N(C)CC(=O)Nc2ccc(C)cc2)cc1,-,-,?,-
CC(=O)n1cc([C@H]2C=C(C(=O)N3CCN(Cc4ccccc4)CC3)O[C@@H](OCCCCO)C2)c2ccccc21,-,-,-,-
COc1cc(/C=C(/C(=O)c2cccs2)c2nc3ccccc3[nH]2)cc(OC)c1O,-,-,-99.9,?
CC(C)(CO)[C@@H](O)C(=O)NCCCC(=O)O,-,.,.,.
CC(C)(C)c1ccc(C(=O)Nc2cccc([N+](=O)[O-])c2)cc1,-,-,?,-
O=C(CSc1nnc(Nc2ccccc2F)s1)NCc1ccco1,-,-,-59,-
CCCCN1CCC(CCC(=O)c2cc(Cl)c(N)cc2OC)CC1,.,.,.,-
CC(C)N1C(=O)S/C(=C/c2ccc(Sc3nc4ccccc4[nH]3)o2)C1=O,-,-,-,-
CC(C)=CCC[C@H](C)C[C@@H]1Cc2[nH]c(=S)[nH]c(=O)c2[C@@H](c2ccc(F)cc2)O1,-,.,-55.5,.
COc1cc([N+](=O)[O-])cc(/C=N/NC(=O)Cn2cncn2)c1O,-,-,-76,-
Cc1nc2ccc(NS(=O)(=O)c3cccc([N+](=O)[O-])c3)cc2s1,36,-,-,-
O=C(CNC(=O)c1cccc(F)c1)N/N=C/c1ccc([N+](=O)[O-])s1,-,10µM,-,-
CCc1c(C)sc2c1CCN(Cc1ccccc1F)C2c1ccccc1 (configuration not stated),-,.,.,-
N#Cc1c(NC(=O)CS(=O)(=O)c2ccc(Cl)cc2)sc2c1CCCCC2,-,.,.,-
CCOC(=O)C1=CN(Cc2cccc(F)c2)S(=O)(=O)N(CC)C1c1ccccc1 (configuration not stated),-,-,-,-
CCc1cccc(C)c1NC(=O)c1ccc(CN2CCc3ccccc3C2)cc1,-,-,-72,-
Cc1ccc(/C=N/Nc2ncc(Cl)cc2Cl)s1,31.1,-,-,-
Cc1nc(C(F)(F)F)c(C(=O)N/N=C(\N)c2ccccn2)s1,-,-,-51.9,-
COc1ccc(C2=CC3=C(Br)C(=O)C(C)(OC(=O)c4cccs4)C(=O)C3=CO2)cc1 (configuration not stated),-,-,-55,?
CCN(CC)CCNC(=O)c1[nH]c2ccccc2c1Sc1ccc(Cl)cc1,-,.,.,-
Cc1oc2ncnc(N3CCCCC3)c2c1C(=O)Nc1cccc(Cl)c1C,-,.,.,-
O=C(c1ccco1)N1CCN(CCCCOc2cccc3ccccc23)CC1,38,-,?,-
COC(=O)c1cccc(-n2sc3ccccc3c2=O)c1,-,-,-60,-
NC(=O)CC(NC(=O)Cc1cccc2ccccc12)c1ccc(NCCOc2ccccc2)c([N+](=O)[O-])c1 (configuration not stated),-,?,-80,-
SMILES,D3 ag,uPA surface inh,D3 antag,RGS4 inhibitor
CCOC(=O)N1C(=O)[C@@](c2ccc(Cl)cc2)(C(C)C)N1C(=O)OCC,-,?,-51,-
COc1cccc(C(=O)Oc2c(CN3CCOCC3)cc(Cl)c3cccnc23)c1,-,-,-,-
CCCCCCCCN1C(=O)[C@H](CC(=O)NCCCOCCCC)C[C@@]2(C(=O)OC)CCCCC=C12,87,.,-,.
Cc1ccc(COc2ccc(-c3cc(C(F)(F)F)n4nc(C)cc4n3)cc2)cc1,-,.,.,-
COc1cc(C(C)=O)ccc1OCC(O)CN1CCN(c2ccc(F)cc2)CC1 (configuration not stated),-,-,?,-
O=C(Nc1ccc(Nc2ccccc2)cc1)c1ccc(Cl)cc1[N+](=O)[O-],-,-,-66,-
CCCCNc1c(-c2ccc(OC)c(SC3CCCCC3)c2)nc2ccc(C)cn12,-,?,-,-
COc1cccc2c1Oc1ncccc1N(C(=O)CCC(=O)NCCC(C)C)C2,-,.,.,-
COc1cccc(C(C)(O)c2nc(/C=C/c3ccccc3)cs2)c1 (configuration not stated),-,.,-61,.
Cc1cc(C(F)F)n2ncc(C(=O)NCc3ccc(F)cc3)c2n1,-,-,-,-
CSc1nn(Cc2ccc(C)cc2)c(N)c1S(=O)(=O)c1ccccc1,-,.,.,-
O=C1NC[C@@H](CCCCN2C[C@H](Cc3ccc(O)cc3)N(CCC3CCCCC3)C(=O)C2=O)N(CC2CCCCC2)C1=O,-,.,-63,.
COc1ccc(S(=O)(=O)NCC(c2cccs2)S(=O)(=O)c2ccc(C)cc2)cc1F (configuration not stated),-,.,.,-
CCCCN(C(=O)c1ccccc1F)c1c(N)n(CCC)c(=O)[nH]c1=O,33,-,-,-
COC(=O)COc1ccc2oc(-c3ccc(OC)cc3)cc(=O)c2c1,-,.,.,-
CCCOC(=O)NC(CC)COC(=O)Nc1cc(C)ccc1C (configuration not stated),-,-,-87,-
Cc1ccc2c(c1)C(C)CC(C)(C)N2C(=O)NC1CCCCC1 (configuration not stated),-,-,-54,-
Cc1ccc(C)c(-c2cc(C(=O)Nc3sc(C)c(C)c3C(N)=O)c3ccccc3n2)c1,46,.,-,-
C=CC[n+]1ccc(/C=C2\C=Cc3cc(C)ccc3N2CC)c2ccccc21,-,2.5µM,-,-
CC(C)c1ccc(S(=O)(=O)c2nnn3c2nc(N2CCCC2)c2sccc23)cc1,-,.,.,-
O=c1nc2ccccc2c2n1CC(CN1CCN(c3ccc(F)cc3)CC1)N2 (configuration not stated),-,-,-,-
COc1ccc(CNC(=O)c2cc(-c3ccccc3OC)on2)cc1,-,.,-62.7,-
CNC(=O)c1c(NC(=O)/C=C/c2ccccc2Cl)sc2c1CCC2,-,.,.,-
COc1cc(Cl)c(S(=O)(=O)N2CCCC2)cc1Cl,-,-,-,-
Cc1nn(-c2ccccc2)c(C)c1NC(=O)COc1ccc(C#N)cc1,-,-,-,-
SMILES,D3 ag,uPA surface inh,D3 antag,RGS4 inhibitor
CCN(CC)CCNC(=O)c1ccc(-n2c(-c3ccccc3)cc3c2CCCC3)cc1,-,.,.,-
O=C(NCC(c1cccs1)N1CCOCC1)c1cc(-c2ccc(F)cc2)nc2ccccc12 (configuration not stated),-,-,-69,-
COc1ccc(S(=O)(=O)N2CCN(c3ccc(Cl)c(Cl)c3)CC2)c2ccccc12,-,.,.,-
O=C1c2ccccc2C(=O)C1c1ccc(O)cc1,-,-,-,-
O=c1cc(C(F)(F)F)c2sc(N3CCCCC3)nc2[nH]1,-,-,-57,-
COc1ccc(C(CNC(=O)CCNS(=O)(=O)c2ccc(Br)cc2)N2CCCC2)cc1 (configuration not stated),-,-,-50,-
COc1ccc(N2C[C@H](CSC)[C@@H](CC(=O)Nc3ccc(Br)cc3)C2=O)cc1,-,.,-,.
COc1cc(OC)c(C2=NOC(C(=O)NCc3cccnc3)C2)cc1Cl (configuration not stated),-,10µM,-,-
CCOc1ccc2c(c1)-c1c(ssc1=S)C(C)(C)N2C,-,-,-52,?
O=C(OC1CC2CC1[C@H]1CCCCN1C2=O)N1CCN(S(=O)(=O)c2ccccc2)CC1 (some centres not stated),-,.,-53.2,.
CCc1ccc(NC(=O)C(=O)NCCN2CCN(C(=O)c3ccco3)CC2)cc1,73,-,-,-
CCc1ccccc1-n1c2c(cc(-c3nc(-c4ccc(Cl)cc4)cs3)c1=O)C(=O)CC(C)(C)C2,-,.,.,-
CNc1cncc(-c2cc(C)c(O)c(C)c2)n1,76.4,.,-,.

# Assay outcomes from PubChem.
